Compounds with a hit are over-represented: about 6.2% of the library has one in this group of screens.
VP16 counter – counter-screen for ROR gamma inhibitors: Gal4-VP16 reporter | Drosophila S2 Gal4-VP16 UAS-luciferase, luminescence, 20 h | Potency, µM (highest dose often 53.6 µM), without a hit: at the top dose activity, negative = inhibition, hits mostly inhibitors | 310,000 compounds, 3.5% hits | AID 2546;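 also: Gal4-VP16 expression switched on by copper sulfate through the metallothionein promoter; nearly all actives have a fitted effect of over 50% in size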
RORgamma inh – blocks mouse ROR gamma transcriptional activity. 310,000 compounds, 5.4% hits. Potency, µM (highest dose often 53.6 µM), without a hit: at the highest dose activity change, negative = inhibition, hits mostly inhibitors. P51450. Drosophila S2 Gal4-RORgamma UAS-luciferase reporter, 20 h; also: nearly all actives have a fitted effect of over 60% in size
Target sequence (P51450 whole entry, looked up, the tested form may be a part): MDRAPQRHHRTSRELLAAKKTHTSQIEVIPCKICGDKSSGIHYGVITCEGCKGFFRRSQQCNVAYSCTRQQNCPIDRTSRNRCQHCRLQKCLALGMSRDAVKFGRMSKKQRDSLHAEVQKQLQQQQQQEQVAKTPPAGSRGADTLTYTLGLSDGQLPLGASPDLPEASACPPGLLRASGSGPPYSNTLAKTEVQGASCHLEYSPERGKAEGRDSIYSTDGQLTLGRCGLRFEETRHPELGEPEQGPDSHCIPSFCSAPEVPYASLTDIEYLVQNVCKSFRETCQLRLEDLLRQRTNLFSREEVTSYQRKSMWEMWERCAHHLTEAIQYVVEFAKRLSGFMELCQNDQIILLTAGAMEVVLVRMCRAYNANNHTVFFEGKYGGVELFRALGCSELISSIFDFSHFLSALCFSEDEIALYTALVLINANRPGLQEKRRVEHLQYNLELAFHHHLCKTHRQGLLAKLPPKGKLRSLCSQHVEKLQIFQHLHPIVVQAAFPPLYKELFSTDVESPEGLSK
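Drosophila S2 cells stably expressing Gal4-DBD/mouse RORγ fusion under metallothionein promoter plus UAS-luciferase; compound 1 h, then 700 uM CuSO4 induction for 20 h at ambient temperature; inhibition read as reduced luminescence.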
KinaseGlo FLuc – Kinase-Glo luciferase inhibition (counter-screen); Q27757; Kinase-Glo luciferase, ATP luminescence, 8 min; Potency, µM (highest dose often 38.3 µM), for inactives: at the highest dose activity change, negative = inhibition, usual class: inhibitors; 200,000 compounds, 0.28% hits; AID 1379; also: nearly all actives have a fitted effect of over 60% in size
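Recombinant Kinase-Glo luciferase, 10 uM ATP (linear range), luciferin; imidazole pH 7.2 / KCl / MgCl2 / Tween / BSA buffer; 8 min RT; luminescence.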
Active calls of the source: *; ? = inconclusive; / = no result shown; ! = not confirmed by another sample; [ ] = remark or other dose. Calls follow the shape of the dose curve; as a rule, active = well fitted curve in the direction sought with a large enough effect; inconclusive = small, poorly fitted or top-dose-only effect, or another doubt; inactive = no such curve, though single readings can be large; an effect the other way counts as inactive or inconclusive. % is scaled to controls: 0 for no effect and ±100 for the full control effect; potency is read from the fitted curve at half-maximal effect.

SMILES	VP16 counter	RORgamma inh	KinaseGlo FLuc
Cc1nn(-c2ccccn2)c2c1C(c1ccccn1)C1=C(CCCC1=O)N2 (stereo unspecified)	-4%	8%	-2%
CCOC(=O)CSc1nc(-c2ccc(OC)cc2)ns1	-26%	10µM*	2%
COc1ccc(C(=O)NNC(=O)c2ccccc2[N+](=O)[O-])cc1	9%	35%	-2%
COc1cccc2c1C(=O)c1c(O)c3c(c(O)c1C2=O)C[C@](O)(C(=O)CO)C[C@H]3O[C@@H]1C[C@H](N)[C@H](O)[C@H](C)O1	7.1µM*	1.1µM*	-6%[17.1 µM]
COc1cccc(/C=N/n2nnnc2N)c1OCc1ccccc1Cl	6%	13%	7%
CC(=O)NC(c1ccco1)c1ccc2cccnc2c1O (stereo unspecified)	11µM*	3.5µM*	1%
CNC(=O)[C@H](C)/C=C/C(NC(=O)OCc1ccccc1)c1ccc(C(=O)OC)cc1 (stereo partly specified)	14%	2%	-1%
COc1ccccc1-n1c(-c2ccccc2)c[nH]c1=S	?	2.8µM*	6%
CN(C)CCCSc1nc2ccccc2s1	4%	6%	-9%
COc1ccc(N2C(=O)CC(NNc3nc4ccccc4s3)C2=O)cc1 (stereo unspecified)	-13%	21%	/
CC12CCC(C(=O)Nc3cc(Cl)ccc3Cl)(C(Br)C1=O)C2(C)C (stereo unspecified)	-10%	?	0%
Cc1ccccc1Nc1nc(-c2sc(NC(=O)c3cccc(Cl)c3)nc2C)cs1	?	13µM*	-7%
Fc1cccc(NC(=S)NNc2ccccc2)c1	2.2µM*	1.3µM*	/
Cc1ccc(CN2C(=O)N/C(=C\c3ccc(N4CCOCC4)cc3)C2=O)cc1	11µM*	-73%	-1%
CC(C)(C)C(=O)/C(=C/c1ccncc1)n1cncn1	2.8µM*	1µM*	0%
COc1cccc(NC(=S)N2CCC(Cc3ccccc3)CC2)c1	18µM*	7.1µM*	/
COC(=O)/C=C/c1oc2ccccc2c1C	-3%	15%	4%
CCOC(=O)CSCC(NC(=O)OC(C)(C)C)C(=O)OCC (stereo unspecified)	?	7.1µM*	-1%
COc1cc(NC(=O)C2CC(c3ccc(Cl)cc3)=NO2)cc(OC)c1OC (stereo unspecified)	-2%	19%	/
Cc1c(NC(=O)CS(=O)(=O)c2ccccc2)c(=O)n(-c2ccccc2)n1C	5%	14%	-2%
O=C(/C=C/c1ccc(O)c(O)c1)O[C@H](Cc1ccc(O)c(O)c1)C(=O)O	0%	-11%	/
Nc1nc2c(ncn2[C@@H]2O[C@H](CO)[C@@H](O)[C@H]2O)c(=O)[nH]1	-1%	1%	2%
Cc1oc(S(=O)(=O)N2CCCCC2)cc1NC(=O)Nc1ccc(F)cc1	-5%	23%	/
CCCCn1c(=O)[nH]c2c(oc3ccccc32)c1=O	-24%	24%	/
CC(=O)N1CCc2cc(S(=O)(=O)CCC(=O)NCc3ccco3)ccc21	-5%	5%	5%
SMILES	VP16 counter	RORgamma inh	KinaseGlo FLuc
COC(=O)c1ccc(COC(=O)c2ccc(CO)cc2)o1	-28%	-4%	5%
COc1ccc(/C=C2\N=C(c3ccccc3Cl)NC2=O)cc1	2%	8%	/
Cc1ccc(C)n1/N=C1/NC(=O)CS1	4%	-41%	0%
O=c1c2ccccc2[nH]c(=S)n1Cc1cccs1	3.2µM*	1.6µM*	-3%
CCc1nnc(NC(=S)Nc2ccccc2)s1	0.89µM*	0.28µM*	1%
Cc1cccnc1NC(=O)c1ccc(Cl)c(S(=O)(=O)N2CCCC2)c1	-10%	-25%	/
CC(C)(C)OC(=O)N1CCC(c2c(C(=O)NCC3CCN(C4CCCC4)C3)cnn2-c2ccc(F)cc2)CC1 (stereo unspecified)	-9%	-3%	/
CCC(=O)NC(=S)N1CCN(c2ccc([N+](=O)[O-])cc2Cl)CC1	16µM*	4µM*	-3%
CNc1cc(-n2nc(C)cc2-c2ccccc2)ncn1	1%	-21%	-3%
CCc1cccc(NC(=O)CN(c2ccc(C)cc2)S(=O)(=O)c2c(C)noc2C)c1	-1%	39%	/
COCc1ccc(O)c2ncccc12	3.2µM*	6.3µM*	-3%
O=C(Nc1nc(-c2ccc(Br)cc2)cs1)c1cccnc1	3%	-7%	2%
Cc1ccc(C2CCN(C(=O)Nc3ccccc3)C2)cc1 (stereo unspecified)	-4%	34%	-1%
Cc1ccc(OCC(=O)NNc2c3ccccc3nc3ccccc23)cc1	13µM*	10µM*	-2%
Cc1cc(NC(=O)CSCCO)no1	-7%	-18%	2%
C=C1CCN(C(CC(C)C)C(=O)NCc2ccc(Cl)c(Cl)c2)S(=O)(=O)c2ccccc21 (stereo unspecified)	3%	27%	/
Clc1ccc(OCc2nnc(SCc3nnc(-c4ccccc4)o3)o2)c(Cl)c1	-11%	-4%	-8%
COC(=O)c1ccccc1NC(=S)NC(=O)c1ccc2c(c1)OCO2	?	4%	/
CCc1ccc(C(=O)/C=C/c2ccc([N+](=O)[O-])o2)cc1	8.9µM*	?	-9%
CCCc1ccc(C(C)NC(=S)NCc2ccc(F)cc2)cc1 (stereo unspecified)	3.2µM*	0.63µM*	/
O=C(O)c1ccc(SSc2ccc(C(=O)O)cn2)nc1	/	/	-11%[7.66 µM]
CCc1nnc(NS(=O)(=O)c2ccc(NC(=S)NC(=O)c3ccc(OC)cc3)cc2)s1	-3%	41%	2%
COc1ccc(C2/C=C\CN(C(=O)c3ccccc3)C(Cc3ccccc3)C(=O)N2Cc2ccc(F)cc2)cc1 (stereo unspecified)	-10%	?	/
COc1cc(-c2n[nH]c(=S)n2C(C)c2ccccc2)cc(OC)c1OC (stereo unspecified)	13µM*	?	/
NC(=S)COc1ccccc1	-19%	22µM*	/
SMILES	VP16 counter	RORgamma inh	KinaseGlo FLuc
COc1ccc(-c2cc(-c3ccc(Cl)cc3)n[nH]2)c(O)c1	?	8.9µM*	/
O=C(c1ccccc1)N(Cc1nc2ccccc2c(=O)[nH]1)C1CCCC1	15%	30%	-2%
COc1cc(CNc2ccc3[nH]c(=O)[nH]c3c2)ccc1OCc1ccc(Cl)cc1	?	2.8µM*	/
Cc1cccc(-n2c(=S)[nH]c3nc4c(cc3c2=O)COC(C)(C)C4)c1	-9%	-42%	/
FC(F)C(F)(F)c1cc(-c2ccc(Cl)cc2)n[nH]1	2%	20%	/
O=C(COC(=O)c1ccc(Cl)c(Cl)c1)NC1CCCC1	-4%	-9%	/
COc1cccc2sc(NNC(=O)C3COc4ccccc4O3)nc12 (stereo unspecified)	10%	3.5µM*	-2%
CC1CC(C)CN(C(=O)COC(=O)CCc2nc3ccccc3c(=O)[nH]2)C1 (stereo unspecified)	11%	-14%	1%
COC(=O)Cc1ccc(NC(=S)NN2CCOCC2)cc1	0%	6%	-2%
Cc1cc(/C=C2/C(=O)NN(c3ccccc3)C2=O)c(C)n1-c1ccc(O)cc1	4µM*	14µM*	-11%

Assay outcomes: PubChem, National Center for Advancing Translational Sciences (NCATS)
